Molecules are shown by their SMILES. In all, about 39,000 compounds went through this assay and about 3,300 (8.5%) were called active. The sample as a whole holds a higher share of actives than the screen did.

The test relates to HepG2. The test is described as follows: cytotoxicity call (relative viability < 0.9). The conditions noted are these: 10 µM.
Turning to `Cc1ccc(S(=O)(=O)N2C[C@@H](O)COC[C@H]3O[C@H](CC(=O)NCc4ccccc4Cl)CC[C@@H]32)cc1`, the cytotoxicity call was “inactive”.
`Cc1ccc(S(=O)(=O)N(C)C[C@H]2Oc3ccc(NS(=O)(=O)c4c(C)noc4C)cc3CC(=O)N([C@@H](C)CO)C[C@@H]2C)cc1`: the cytotoxicity call is “inactive”.
Regarding `O=C(C[C@@H]1CC[C@H]2[C@@H](COC[C@H](O)CN2S(=O)(=O)c2cccc(F)c2)O1)NCc1ccc(Cl)c(Cl)c1`, the cytotoxicity call was “inactive”.
On to `C[C@@H]1CCCCO[C@H](CN(C)S(=O)(=O)c2ccccc2)[C@H](C)CN([C@@H](C)CO)C(=O)c2cc(NC(=O)CCC(F)(F)F)ccc2O1`, for which the cytotoxicity call was “inactive”.
With `COc1cccc(NC(=O)N2C[C@@H](O)COC[C@H]3O[C@H](CC(=O)NC4Cc5ccccc5C4)CC[C@@H]32)c1` the entry was “inactive”; with `CC(C)NC(=O)Nc1ccc2c(c1)CC(=O)N([C@@H](C)CO)C[C@H](C)[C@@H](CN(C)Cc1ccc(C(=O)O)cc1)O2`, “inactive”; with `CC(=O)N1CCN(c2ccc(OCC3COC(Cn4ccnc4)(c4ccc(Cl)cc4Cl)O3)cc2)CC1` (stereo not given), “inactive”.
With `COCCOC(=O)N1C(=O)[C@@]2(c3cc(C#CCCO)ccc31)[C@H](c1ccccc1OCCO)N1[C@H](c3ccccc3)[C@H](c3ccccc3)OC(=O)[C@H]1[C@@H]2C(=O)N1CCc2cc(OC)c(OC)cc2C1` the entry was “inactive”.
As to `C[C@@H]1CCCCO[C@H](CN(C)S(=O)(=O)c2ccc(Cl)cc2)[C@H](C)CN([C@H](C)CO)C(=O)c2cc(NC(=O)CCC(F)(F)F)ccc2O1`, the cytotoxicity call is “active”.
Take `C[C@@H]1CN([C@H](C)CO)C(=O)c2cc(NS(=O)(=O)c3ccc(Cl)cc3)ccc2O[C@@H](C)CCCCO[C@@H]1CN(C)S(=O)(=O)c1ccccc1`: the cytotoxicity call is “inactive”.
Under `CC(C)c1cn(CC[C@H]2CC[C@H](N)[C@@H](CO)O2)nn1` stands “inactive”.
`C[C@@H]1CCCCO[C@H](CN(C)C(=O)CCC(F)(F)F)[C@@H](C)CN([C@H](C)CO)C(=O)c2cc(NC(=O)NC3CCCCC3)ccc2O1`: the cytotoxicity call was “inactive”.
Regarding `C[C@@H]1CN([C@@H](C)CO)C(=O)Cc2cc(NC(=O)Nc3ccc(C(F)(F)F)cc3)ccc2O[C@@H]1CN(C)Cc1ccc(Oc2ccccc2)cc1`, the cytotoxicity call was “active”.
For the compound `C[C@@H]1CN([C@@H](C)CO)C(=O)c2cc(NC(=O)Nc3ccccc3)ccc2O[C@@H]1CN(C)Cc1ccc(Oc2ccccc2)cc1`, the cytotoxicity call is “active”.
As to `CN1CCN(C(=O)C[C@@H]2CC[C@@H]3[C@H](COC[C@@H](O)CN3C(=O)Nc3cc(Cl)cc(Cl)c3)O2)CC1`, the cytotoxicity call is “inactive”.
`C[C@@H]1CN([C@H](C)CO)C(=O)c2cc(NS(=O)(=O)c3cccs3)ccc2O[C@@H](C)CCCCO[C@@H]1CN(C)S(=O)(=O)c1ccc(Cl)cc1`: the cytotoxicity call is “active”.
For `C[C@@H]1CN([C@H](C)CO)C(=O)c2cccc(NC(=O)c3ccc(-c4nccs4)cc3)c2O[C@@H]1CN(C)Cc1ccc(C(=O)O)cc1`, the cytotoxicity call is “inactive”.
For `OC[C@H]1O[C@@H](O[C@@H]2[C@@H](O)[C@H](O)[C@H](O[C@@H]3[C@@H](O)[C@H](O)[C@H](O)O[C@@H]3CO)O[C@@H]2CO)[C@@H](O)[C@@H](O)[C@@H]1O`, the cytotoxicity call is “inactive”.
Under `C[C@H]1CN([C@@H](C)CO)C(=O)Cc2cc(NC(=O)Cn3cnnn3)ccc2O[C@H]1CN(C)CC1CC1` stands “inactive”; under `C[C@@H]1CN([C@H](C)CO)C(=O)c2cc(NC(=O)CCC(F)(F)F)ccc2O[C@@H](C)CCCCO[C@@H]1CN(C)Cc1ccc(C(=O)O)cc1`, “inactive”.
For `C=CCC[C@@H](Cc1ccc(F)cc1)C(=O)OC[C@H]1CCCN1C(=O)[C@@H](CC=C)CC(=O)N(CCO)Cc1ccccc1`, the cytotoxicity call was “inactive”.
Under `C[C@H]1CN([C@@H](C)CO)C(=O)c2cc(NC(=O)c3ccncc3)ccc2O[C@H]1CN(C)Cc1ccc(C(=O)O)cc1` stands “inactive”.
As for `Cc1[nH]c(=O)[nH]c(=O)c1/C=C/C(=O)O`, the cytotoxicity call is “inactive”.
As to `C[C@@H]1CCCCO[C@@H](CN(C)Cc2ccc(C(F)(F)F)cc2)[C@@H](C)CN([C@@H](C)CO)C(=O)c2cc(NS(=O)(=O)c3cccs3)ccc2O1`, the cytotoxicity call was “active”.
Under `C[C@@H]1CCCCO[C@@H](CN(C)Cc2ccc3c(c2)OCO3)[C@H](C)CN([C@H](C)CO)C(=O)c2cc(NC(=O)Nc3ccccc3)ccc2O1` stands “inactive”; under `CN1Cc2c(Cl)cc(Cl)cc2[C@H](c2cccc(S(=O)(=O)NCCOCCOCCNC(=O)NCCCCNC(=O)NCCOCCOCCNS(=O)(=O)c3cccc([C@@H]4CN(C)Cc5c(Cl)cc(Cl)cc54)c3)c2)C1`, “inactive”; under `COc1ccc(S(=O)(=O)N(C)C[C@H]2OCCCC[C@H](C)Oc3ccc(NC(=O)Nc4ccc5c(c4)OCO5)cc3C(=O)N([C@H](C)CO)C[C@@H]2C)cc1`, “inactive”.
Under `COc1ccccc1OCCNCC(O)COc1cccc2[nH]c3ccccc3c12.O=P(O)(O)O` (stereo not given) stands “active”; under `C[C@H](CO)N1C[C@H](C)[C@H](CN(C)Cc2ccccc2)OCCCC[C@H](C)Oc2ccc(NC(=O)Nc3cccc4ccccc34)cc2C1=O`, “inactive”.
On to `O=C1C(CCS(=O)c2ccccc2)C(=O)N(c2ccccc2)N1c1ccccc1` (stereo not given), for which the cytotoxicity call is “inactive”.
Under `COc1cccc(NC(=O)N(C)C[C@H]2Oc3ncc(C#Cc4ccncc4)cc3C(=O)N([C@H](C)CO)C[C@H]2C)c1` stands “active”; under `COc1cc(C2c3cc4c(cc3C(OC3OC5COC(c6cccs6)OC5C(O)C3O)C3COC(=O)C23)OCO4)cc(OC)c1O` (stereo not given), “active”.
Turning to `Nc1ccc(C(=O)O)c(O)c1`, the cytotoxicity call is “inactive”.
As to `COc1ccc(-c2cnc3c(c2)C(=O)N([C@@H](C)CO)C[C@@H](C)[C@H](CN(C)S(=O)(=O)c2ccc(OC)cc2)O3)cc1`, the cytotoxicity call was “inactive”.
On to `CCN1CCCC[C@@H]1C(=O)O`, for which the cytotoxicity call is “inactive”.
With `C[C@@H]1CCCCO[C@@H](CN(C)Cc2ccccc2)[C@@H](C)CN([C@@H](C)CO)C(=O)c2cc(NC(=O)Nc3cccc4ccccc34)ccc2O1` the entry was “inactive”; with `Cc1ccc(S(=O)(=O)Nc2ccc3c(c2)C(=O)N([C@H](C)CO)C[C@@H](C)[C@@H](CN(C)C(=O)Cc2ccccc2)OCCCC[C@H](C)O3)cc1`, “inactive”.
With `OC[C@H]1O[C@H](C#Cc2ccccc2)C=C[C@@H]1O` the entry was “inactive”.
On to `Cc1ccc(S(=O)(=O)Nc2ccc3c(c2)C(=O)N([C@@H](C)CO)C[C@H](C)[C@H](CN(C)C(=O)Nc2cccc4ccccc24)OCCCC[C@H](C)O3)cc1`, for which the cytotoxicity call is “inactive”.
Consider `C[C@@H]1CN([C@H](C)CO)C(=O)c2cc(NC(=O)Nc3ccc(C(F)(F)F)cc3)ccc2O[C@H]1CN(C)Cc1ccc(C(=O)Nc2ccccc2N)cc1`, for which the cytotoxicity call was “inactive”.
For the compound `C[C@@H]1CN([C@@H](C)CO)C(=O)c2c(c3ccccc3n2C)-c2ccccc2CO[C@@H]1CN(C)C(=O)NC1CCCCC1`, the cytotoxicity call is “inactive”.
For `C#CCCCCCCCCCCC[C@H](O)C[C@H](O)COC(C)=O.C=CCCCCCCCCCCC[C@H](O)C[C@H](O)COC(C)=O`, the cytotoxicity call is “inactive”.
As for `COC(=O)c1c2oc(c1C(=O)OC)C(=O)N[C@@H](Cc1ccccc1)Cn1cc(nn1)[C@H](Cc1ccccc1)NC(=O)N[C@@H](CO)CC2`, the cytotoxicity call was “inactive”.
On to `Nc1ncnc2c1ncn2[C@H]1O[C@@H](COP(=O)(O)OP(=O)(O)OP(=O)(O)O)[C@@H](O)[C@@H]1O`, for which the cytotoxicity call is “inactive”.
Consider `C[C@H](CO)N1C[C@H](C)[C@H](CN(C)Cc2ccccc2)OCCCC[C@H](C)Oc2ccc(NS(=O)(=O)c3ccc(F)cc3)cc2C1=O`, for which the cytotoxicity call is “inactive”.
For `C[C@@H]1CCCCO[C@H](CN(C)C(=O)Nc2ccccc2)[C@H](C)CN([C@@H](C)CO)C(=O)c2cc(NS(=O)(=O)c3cccs3)ccc2O1`, the cytotoxicity call was “inactive”.
On to `C[C@H]1CN([C@@H](C)CO)C(=O)c2cccc(NS(=O)(=O)c3cn(C)cn3)c2O[C@H]1CN(C)Cc1ccc2c(c1)OCO2`, for which the cytotoxicity call was “inactive”.
Under `C[C@@H]1CCCCO[C@@H](CN(C)Cc2ccncc2)[C@@H](C)CN([C@H](C)CO)C(=O)c2cc(NC(=O)C3CCCCC3)ccc2O1` stands “inactive”; under `COCC(=O)Nc1ccc2c(c1)[C@@H]1C[C@H](CC(=O)N3CCOCC3)O[C@H](CO)[C@@H]1O2`, “inactive”; under `C[C@H]1CN([C@@H](C)CO)C(=O)c2cccc(NC(=O)C3CC3)c2O[C@H]1CN(C)C(=O)NC1CCCCC1`, “inactive”.
On to `C[C@H](CO)N1C[C@H](C)[C@H](CN(C)Cc2ccc(Cl)c(Cl)c2)Oc2ccc(NC(=O)Nc3ccc(C(F)(F)F)cc3)cc2CC1=O`, for which the cytotoxicity call is “inactive”.
Regarding `Cc1ccccc1S(=O)(=O)N(C)C[C@@H]1Oc2ccc(NC(=O)Nc3cc(Cl)cc(Cl)c3)cc2CC(=O)N([C@@H](C)CO)C[C@@H]1C`, the cytotoxicity call was “inactive”.
For the compound `Cc1ccc(S(=O)(=O)N(C)C[C@H]2OCCCC[C@H](C)Oc3ccc(NC(=O)Nc4cccc5ccccc45)cc3C(=O)N([C@@H](C)CO)C[C@H]2C)cc1`, the cytotoxicity call is “inactive”.
For the compound `C[C@H]1CN([C@@H](C)CO)S(=O)(=O)c2ccc(C#CC3CC3)cc2O[C@@H]1CN(C)C(=O)c1cccc(F)c1`, the cytotoxicity call is “inactive”.
Under `O=c1ccn([C@H]2O[C@H](CO)[C@@H](O)[C@@H]2O)c(=S)[nH]1` stands “active”.
`Cc1cc(-c2cc(OC(=O)c3ccccc3)ccc2Cl)cc2nnc(Nc3ccc(OCCN4CCCC4)cc3)nc12`: the cytotoxicity call is “inactive”.
`C[C@@H]1CN([C@H](C)CO)C(=O)Cc2cc(NS(=O)(=O)c3cn(C)cn3)ccc2O[C@H]1CN(C)Cc1ccc(C(=O)Nc2ccccc2N)cc1`: the cytotoxicity call was “inactive”.
On to `NCCN1CCO[C@@H](CC(=O)Nc2cc(Cl)cc(Cl)c2)C1=O`, for which the cytotoxicity call is “inactive”.
With `C[C@H](CO)N1C[C@H](C)[C@@H](CN(C)Cc2ccc(Cl)c(Cl)c2)Oc2ccc(NC(=O)Nc3ccc(C(F)(F)F)cc3)cc2CC1=O` the entry was “active”.
With `COc1ccc(S(=O)(=O)Nc2ccc3c(c2)CC(=O)N([C@H](C)CO)C[C@H](C)[C@H](CN(C)C)O3)cc1`, the cytotoxicity call was “inactive”.
With `Cc1noc(C)c1S(=O)(=O)N(C)C[C@H]1Oc2ccc(NC(=O)c3ccncc3)cc2CC(=O)N([C@H](C)CO)C[C@@H]1C` the entry was “inactive”.
`Cc1ccccc1S(=O)(=O)N1C[C@H](O)COC[C@H]2O[C@H](CC(=O)NCc3ccccc3Cl)CC[C@@H]21`: the cytotoxicity call is “inactive”.
As to `C[C@@H]1CN([C@H](C)CO)C(=O)c2cccc(NC(=O)c3ccncc3)c2O[C@H]1CN(C)S(=O)(=O)c1cn(C)cn1`, the cytotoxicity call is “inactive”.
With `C[C@@H]1CN([C@@H](C)CO)C(=O)c2cc(NS(=O)(=O)c3ccccc3)ccc2O[C@@H](C)CCCCO[C@@H]1CN(C)Cc1ccc(C(F)(F)F)cc1`, the cytotoxicity call is “inactive”.
As to `C[C@@H]1CN([C@H](C)CO)C(=O)c2cccc(NC(=O)Nc3ccc(C(F)(F)F)cc3)c2O[C@@H]1CN(C)Cc1ccc(-c2ccccc2)cc1`, the cytotoxicity call is “active”.
Consider `COc1ccc(CN(C)C[C@H]2OCCCC[C@@H](C)Oc3ccc(NC(=O)NC4CCCCC4)cc3C(=O)N([C@@H](C)CO)C[C@H]2C)cc1`, for which the cytotoxicity call was “inactive”.
For the compound `C[C@H]1CN([C@@H](C)CO)C(=O)c2cccc(NC(=O)NC3CCCCC3)c2O[C@@H]1CN(C)C(=O)Nc1ccc(C(F)(F)F)cc1`, the cytotoxicity call is “inactive”.
For `C[C@@H]1CN([C@H](C)CO)C(=O)c2cc(NS(=O)(=O)c3ccccc3)ccc2O[C@H]1CN(C)S(C)(=O)=O`, the cytotoxicity call is “active”.
On to `CCCCCCCCCCCCCCCC[N+](C)(C)C`, for which the cytotoxicity call was “active”.
For the compound `C[C@@H]1CN([C@@H](C)CO)C(=O)Cc2cc(NS(=O)(=O)c3ccccc3)ccc2O[C@@H]1CN(C)S(=O)(=O)c1cn(C)cn1`, the cytotoxicity call is “inactive”.
`C[C@@H]1CCCCO[C@@H](CN(C)S(=O)(=O)c2ccc(Cl)cc2)[C@H](C)CN([C@H](C)CO)C(=O)c2cc(NC(=O)Nc3ccc(F)cc3)ccc2O1`: the cytotoxicity call was “active”.
Take `C#CC[C@H](c1nc2cc(Cl)ccc2c(=O)n1Nc1ccccc1)N(CCCN)C(=O)c1cccc(Cl)c1F`: the cytotoxicity call was “active”.
Take `COc1cccc(S(=O)(=O)N(C)C[C@@H]2Oc3ncc(-c4ccccc4)cc3C(=O)N([C@H](C)CO)C[C@@H]2C)c1`: the cytotoxicity call is “inactive”.
On to `C[C@@H]1CN([C@H](C)CO)C(=O)Cc2cc(NS(=O)(=O)c3ccc(Cl)cc3)ccc2O[C@@H]1CN(C)Cc1ccc(Cl)c(Cl)c1`, for which the cytotoxicity call was “active”.
Turning to `CC(O)C(=O)O.CCOc1ccc2nc3cc(N)ccc3c(N)c2c1`, the cytotoxicity call is “active”.

For the origin of these results see the antibiotic and cytotoxicity screens of Wong et al. (2023).
